Laboratory results published in PubChem BioAssay AID1159580 (chemical genetic matrix, 2015).
The campaign covered roughly 5,500 compounds. About 2,000 (36%) were called active. Inconclusive results (about 18%) are left out. Rule as the data show it: active = normalized growth mostly below about 0.91 (no sharp cut-off); inconclusive = no clear call, values can overlap the other calls; inactive = mostly above about 0.92. The list shows a part of the results.

Assay: chemical genetic growth profiling, strain panel (AID 1159580);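 also: tested at 20 µM; growth read once vehicle control cultures reached saturation at 30 °C; 1 = growth at the plate median or of vehicle wells; lower values mean less growth of the strain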
Conditions: S. cerevisiae deletion strains, growth OD

Measured: normalized growth

COc1ccc2c(c1)CCC1C2CCC2(C)C1C[C@@H](O)C2O (stereo not given in full)
active: locus YAL026C, strain drs2, stronger effect = lower value 0.83 | locus YDR392W, strain spt3, stronger effect = lower value 0.685 | locus YER155C, strain BEM2 (second series), stronger effect = lower value 0.715 | locus YGL253W, strain hxk2, stronger effect = lower value 0.903 | locus YJL164C, strain tpk1, stronger effect = lower value 0.907
inactive: locus YAL013W, strain DEP1, stronger effect = lower value 1 | locus YAL021C, strain ccr4, stronger effect = lower value 0.947 | locus YAL030W, strain snc1, stronger effect = lower value 1 | locus YBL061C, strain skt5, stronger effect = lower value 1 | locus YBR009C, strain hhf1, stronger effect = lower value 0.917 | locus YBR021W, strain FUR4, stronger effect = lower value 1.08 | locus YBR023C, strain chs3, stronger effect = lower value 0.988 | locus YBR171W, strain sec66, stronger effect = lower value 0.983 | locus YBR229C, strain ROT2, stronger effect = lower value 1.02 | locus YBR231C, strain swc5, stronger effect = lower value 1.01 | locus YBR279W, strain paf1, stronger effect = lower value 0.992 | locus YCL011C, strain gbp2, stronger effect = lower value 0.977 | locus YCL016C, strain dcc1, stronger effect = lower value 0.949 | locus YCL029C, strain bik1, stronger effect = lower value 0.993 | locus YCL061C, strain MRC1, stronger effect = lower value 0.985 | locus YCL069W, strain vba3, stronger effect = lower value 1 | locus YCR088W, strain abp1, stronger effect = lower value 0.998 | locus YDL005C, strain med2, stronger effect = lower value 1.01 | locus YDL035C, strain GPR1, stronger effect = lower value 0.962 | locus YDL040C, strain nat1, stronger effect = lower value 0.993 | locus YDL074C, strain BRE1, stronger effect = lower value 0.95 | locus YDL101C, strain DUN1, stronger effect = lower value 1.02 | locus YDL134C, strain PPH21, stronger effect = lower value 0.952 | locus YDL185W, strain tfp1, stronger effect = lower value 0.992 | locus YDL192W, strain arf1, stronger effect = lower value 0.997 | locus YDR001C, strain nth1, stronger effect = lower value 1.01 | locus YDR069C, strain doa4, stronger effect = lower value 0.992 | locus YDR101C, strain arx1, stronger effect = lower value 0.987 | locus YDR137W, strain rgp1, stronger effect = lower value 0.854 | locus YDR150W, strain NUM1, stronger effect = lower value 1.01 | locus YDR159W, strain sac3, stronger effect = lower value 0.966 | locus YDR162C, strain NBP2, stronger effect = lower value 0.978 | locus YDR195W, strain ref2 1.1 | locus YDR297W, strain sur2, stronger effect = lower value 1 | locus YDR318W, strain mcm21, stronger effect = lower value 0.991 | locus YDR334W, strain swr1, stronger effect = lower value 1 | locus YDR335W, strain msn5, stronger effect = lower value 0.997 | locus YDR388W, stronger effect = lower value 0.99 | locus YDR502C, strain sam2, stronger effect = lower value 0.997 | locus YEL003W, strain gim4, stronger effect = lower value 0.992 | locus YEL037C, strain rad23, stronger effect = lower value 1 | locus YEL061C, strain CIN8 (second series), stronger effect = lower value 1.01 | locus YEL061C, strain CIN8, stronger effect = lower value 1.01 | locus YER015W, strain faa2, stronger effect = lower value 0.996 | locus YER016W, strain bim1, stronger effect = lower value 0.979 | locus YER110C, stronger effect = lower value 0.983 | locus YER111C, strain swi4, stronger effect = lower value 0.984 | locus YER155C, strain BEM2, stronger effect = lower value 1.02 | locus YER167W, strain BCK2, stronger effect = lower value 0.999 | locus YFR010W, strain ubp6, stronger effect = lower value 1 | locus YGL078C, strain dbp3, stronger effect = lower value 0.997 | locus YGL086W, strain mad1, stronger effect = lower value 0.991 | locus YGL167C, strain pmr1, stronger effect = lower value 1 | locus YGL173C, strain kem1, stronger effect = lower value 0.949 | locus YGL227W, strain vid30, stronger effect = lower value 1 | locus YGL240W, strain doc1, stronger effect = lower value 0.944 | locus YGL248W, strain PDE1, stronger effect = lower value 1 | locus YGR135W, strain pre9, stronger effect = lower value 0.961 | locus YGR252W, strain gcn5, stronger effect = lower value 0.774 | locus YHR013C, strain ard1, stronger effect = lower value 0.906 | locus YHR027C, strain rpn1, stronger effect = lower value 1.01 | locus YHR030C, strain SLT2, stronger effect = lower value 1.01 | locus YHR079C, strain IRE1 (second series), stronger effect = lower value 0.992 | locus YHR094C, strain hxt1, stronger effect = lower value 0.992 | locus YHR129C, strain ARP1, stronger effect = lower value 1.01 | locus YHR142W, strain chs7, stronger effect = lower value 0.925 | locus YHR200W, strain rpn10, stronger effect = lower value 0.993 | locus YIL066C, strain RNR3, stronger effect = lower value 0.98 | locus YIL073C, strain SPO22, stronger effect = lower value 0.91 | locus YIL125W, strain kgd1, stronger effect = lower value 1 | locus YIR030C, strain dcg1, stronger effect = lower value 0.991 | locus YJL092W, strain hpr5, stronger effect = lower value 0.998 | locus YJL095W, strain BCK1 (second series), stronger effect = lower value 0.981 | locus YJL095W, strain BCK1, stronger effect = lower value 0.944 | locus YJL115W, strain asf1, stronger effect = lower value 0.995 | locus YJL129C, strain trk1, stronger effect = lower value 0.915 | locus YJL134W, strain LCB3, stronger effect = lower value 1.02 | locus YJL154C, strain vps35, stronger effect = lower value 1.02 | locus YJL168C, strain set2, stronger effect = lower value 0.994 | locus YJL187C, strain SWE1 (second series), stronger effect = lower value 1
